High-throughput results (PubChem)
Sampled rows, rich in hits. Any-hit rate of the full collection: about 19%.
ELG1 DNA repair: qHTS screen for small molecules that inhibit ELG1-dependent DNA repair in human embryonic kidney (HEK293T) cells expressing luciferase-tagged ELG1; HEK293T ELG1-luciferase reporter, luminescence, 16 h; DNA damage induced by 5-fluorouridine; Potency, µM (series often up to 46.1 µM), most hits filed as inhibitors; actives 2.3% (n = 330,000); AID 504467, 2011; further: nearly all actives have a fitted effect of over 55% in size
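DMSO vehicle served as the neutral condition. Each well held 2,000 cells given 5-fluorouridine plus compound; after 16 hr at 37 °C/5% CO2, ONE-Glo was added and luciferase measured 30 min later.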
HT1080 IDH1KD tx: qHTS for induction of synthetic lethality in tumor cells producing 2HG: qHTS for the HT-1080-IDH1KD cell line; HT-1080 IDH1 knockdown viability, ATP luminescence, 48 h; Potency, µM (series often up to 46.1 µM), most hits filed as cytotoxic; actives 2% (n = 360,000)
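Knockdown cells (IDH1KD HT-1080) received compounds 2 h after plating at 750 cells/well and were kept 48 h at 37 °C in 5% FBS RPMI. A CellTiter-Glo luminescence read gave % activity for curve fitting.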
IL1B secr inh: qHTS for Inhibitors of Inflammasome Signaling: IL-1-beta AlphaLISA Primary Screen. THP-1 LPS/ATP IL-1B secretion, AlphaLISA, 16 h; hits give low values. activity change, % at 57.5 µM. actives 4.7% (n = 360,000); in the data active means activity change below about -50%; inconclusive means mostly about -30% to -49%
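THP-1 cells pretreated 1 hr with compounds (up to 57.5 uM final), then stimulated with LPS (250 ng/mL final) plus ATP (1.25 mM final); secreted IL-1B measured by AlphaLISA after 16 hr, decreased signal indicating inhibition.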
TDP1 cell noCPT: qHTS for Inhibitors of human tyrosyl-DNA phosphodiesterase 1 (TDP1): qHTS in cells in absence of CPT; DT40 Tdp1-/- hTDP1 cells, no CPT, ATP luminescence, 48 h; Potency, µM (titrated, usually from 46.2 µM), actives largely listed as inhibitors; actives 15% (n = 420,000); AID 686978, 2013; further: nearly all actives have a fitted effect of over 55% in size
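Readout: luminescence from CellTiter-Glo after 30 min in the dark at RT. Cells: DT40 Tdp1-/- with stable hTDP1, 400/well. Exposure: compounds alone, ≥48 hr, 37 °C.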
HT1080NT lethal: qHTS for induction of synthetic lethality in tumor cells producing 2HG: qHTS for the HT-1080-NT fibrosarcoma cell line; Potency, µM (titrated, usually from 46.1 µM), actives largely listed as cytotoxic; HT-1080-NT fibrosarcoma viability, CellTiter-Glo ATP luminescence, 48 h; actives 1.6% (n = 360,000);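 further: NT is the 2HG producing partner of a matched IDH1 knockdown line; nearly all actives have a fitted effect of over 55% in size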
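Fibrosarcoma NT cells, 750 per well in 5% FBS RPMI, were exposed to compound for 48 hours. Viability: CellTiter-Glo luminescence.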
TDP1 cell CPT: qHTS for Inhibitors of human tyrosyl-DNA phosphodiesterase 1 (TDP1): qHTS in cells in presence of CPT. chicken DT40 Tdp1-/-;hTDP1 cells + 20 nM CPT, ATP luminescence, 48 h. Potency, µM (highest dose often 46.2 µM), most hits filed as inhibitors. actives 12% (n = 420,000). AID 686979, 2013; further: nearly all actives have a fitted effect of over 55% in size
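Chicken DT40 Tdp1-/- cells complemented with human TDP1, 400 cells/well, exposed to compounds plus 20 nM camptothecin for at least 48 h at 37 C; viability read as ATP content by CellTiter-Glo luminescence.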
A number is an active result; . = inactive; ? = inconclusive; / = not tested or not shown. Unless noted, the call rests on the fitted dose curve; in most records, active means well fitted curve in the direction sought with a large enough effect; inconclusive means small, poorly fitted or top-dose-only effect, or another doubt; inactive means no such curve, though single readings can be large; an effect the other way counts as inactive or inconclusive.

SMILES	ELG1 DNA repair	HT1080 IDH1KD tx	IL1B secr inh	TDP1 cell noCPT	HT1080NT lethal	TDP1 cell CPT
CCn1c(NCc2cc(Br)ccc2NS(=O)(=O)c2ccc(C)cc2)nc2ccccc21	.	.	.	?	.	?
Cc1ccc(CNC(=O)Cn2cnc3c(NC(=O)OCc4ccccc4)ncnc32)o1	?	.	.	.	.	.
O=C(N=C1SC2CS(=O)(=O)CC2N1Cc1ccccc1)C1CC1 (configuration not stated)	/	.	.	.	.	.
CC(C)CCC(O)(c1ccccc1)C(CN1CCOCC1)c1ccccc1 (configuration not stated)	.	?	?	16µM	?	18µM
CC(C)C[C@H]1CNC(=S)N1C[C@H]1CCCN1C[C@H](Cc1ccc(O)cc1)N1C[C@H](Cc2ccccc2)N(CC2CCCCCC2)C1=S	/	.	.	18µM	.	18µM
Cc1ccc2nc(-c3ccccc3)cc(C(=O)Nc3cccnc3)c2c1	.	.	.	?	.	?
CCCN1CCC(C(=O)NC(c2ccc(F)cc2)c2ncccc2C)CC1 (configuration not stated)	/	.	.	.	.	?
Cc1cccc(NC(=O)C2CCN(S(=O)(=O)c3ccc(F)cc3)CC2)c1C	/	/	/	.	/	.
CN(C)c1ccc(-c2nc3ccccn3c2/N=C/c2ccc(Br)cc2)cc1	?	.	.	?	.	?
CC(Cl)C(=O)NC(=O)NC12CC3CC(CC(C3)C1)C2 (configuration not stated)	?	.	.	20.6µM	.	16.4µM
COc1cc(-c2nnc(SCC3(c4ccc(Br)cc4)OCCO3)o2)cc(OC)c1OC	?	.	?	?	.	16µM
Cc1ccc2cc(CN(Cc3nnnn3Cc3ccco3)CC3CCCO3)c(=O)[nH]c2c1C (configuration not stated)	?	.	.	?	.	?
COc1ccc(OC)c(S(=O)(=O)N2CCN(C34CC5CC(CC(C5)C3)C4)CC2)c1	.	.	.	16µM	.	?
CC1(C)CCC[C@@]2(C)CC=C(C(=O)O)[C@@H]3C[C@]312	.	.	.	.	.	.
COc1ccc(CNC(=O)CN(C(=O)c2snc(C(N)=O)c2N)c2ccc(OC)c(OC)c2)cc1	.	.	.	.	.	.
Fc1ccc(-c2nc3ccc(Cl)cn3c2Cc2cccc(F)c2)cc1	/	?	.	23.1µM	?	?
CC1=C(C(=O)Nc2nc3ccccc3s2)C(c2ccco2)C(C#N)=C(SCC(=O)NC2CCCCC2)N1 (configuration not stated)	?	.	?	21µM	.	13µM
COc1ccc(-c2nc(-c3ccccc3)nc(Cl)c2C#N)cc1	.	.	.	10µM	.	?
COc1cc(-c2nc(-c3ccccc3)c(-c3cc([N+](=O)[O-])ccc3C)[nH]2)cc(OC)c1OC	7.31µM	.	.	16.4µM	.	18.4µM
COc1ccc(-c2cn(Cc3ccc(C)cc3)nn2)cc1	?	.	.	.	.	.
Cc1nc(C/C(=N\Nc2ccccc2)c2ccc(O)cc2O)cs1	?	.	.	?	?	?
COC(=O)C1CCN(C2CN(Cc3ccccc3)S(=O)(=O)C2)CC1 (configuration not stated)	/	.	.	.	.	.
Cc1cnc(C(=O)NCc2ccc(Cl)cc2Cl)cn1	.	.	.	.	.	.
COc1cc(/C=C/C(=O)c2ccc3c(c2)OCCO3)cc(Br)c1OCC(=O)N(C)C	?	3.7µM	-104	7.3µM	4.6µM	8.2µM
O=C(NCCCN1CCCC1)Nc1ccc(F)cc1	.	.	.	.	.	.
SMILES	ELG1 DNA repair	HT1080 IDH1KD tx	IL1B secr inh	TDP1 cell noCPT	HT1080NT lethal	TDP1 cell CPT
CC(C)C[C@H]1CNC(=S)N1C[C@H]1CCCN1C[C@H](CC(C)C)N1C[C@H](CC(C)C)N(CCc2ccccc2)C1=S	/	?	.	26µM	.	?
O=C(Nc1nc2ccc(F)cc2s1)c1nc(S(=O)(=O)Cc2ccccc2)ncc1Cl	/	/	/	2.3µM	/	2.3µM
CN(C)c1nc(Cl)nc(N(C#N)CCOc2ccccc2)n1	.	.	-86	.	.	.
CCCCOCCO	/	/	.	.	/	.
COc1ccc(OCCN2CCC(C(=O)NC(c3ccc(Cl)cc3)c3cnccn3)CC2)cc1 (configuration not stated)	/	.	-54.1	?	.	?
CN1Cc2cc(C(=O)c3ccccc3O)cnc2NC1=O	.	.	.	?	.	?
Cn1c(=O)n(CCO)c(=O)c2c1nc(Br)n2Cc1ccccc1	.	.	.	?	.	.
Cc1ccc(-c2nc3c(Cl)cc(C(F)(F)F)cn3c2Cc2cccc(F)c2)cc1	/	.	.	?	.	?
COc1cc(-c2nnc(-c3ccccc3)o2)cc(OC)c1OC	23µM	.	?	12µM	.	16µM
CCCCn1c(=O)[nH]c(=O)c2c1nc(-c1cc(Br)ccc1OC)n2C	?	.	.	?	.	.
OCCN1CCN(c2nc(-c3ccccc3)nc3c2oc2ccccc23)CC1	?	?	/	16.4µM	23.1µM	?
O=C(Nc1cccc(F)c1)c1ccc2snnc2c1	/	/	/	.	/	.
COc1ccc(-c2csc(NC(=O)C3COc4ccccc4O3)n2)cc1OC (configuration not stated)	?	.	?	13µM	.	16µM
CC1(C(=O)NS(=O)(=O)c2ccc(Cl)cc2)CCN1C(=O)C1(c2ccc(Cl)cc2)CCC1 (configuration not stated)	/	.	.	?	.	20.6µM
Cc1ccc(N(CCC(=O)O)S(=O)(=O)c2ccccc2)cc1	.	.	.	.	.	.
O=C(Nc1nc2c(s1)CCCC2)c1ccc(N2C(=O)CCC2=O)cc1	?	.	.	.	.	.
CCOC(=O)c1c(NC(=O)/C=C/c2ccc(C)cc2)sc2c1CCCC2	/	/	/	.	/	.
O=C(CN1C(=O)NC(CCc2ccccc2)C1=O)Nc1ccc(F)c(F)c1F (configuration not stated)	.	.	.	?	.	26µM
CCn1c(SCC(=O)N2CCN(c3ccc(F)cc3)CC2)nc2ccccc2c1=O	.	.	.	?	.	21µM
O=C(COc1ccccc1C(=O)Nc1ccccc1)Nc1ccc(-c2ccccc2)cc1	/	/	/	11.2µM	/	?
Cc1cc(OCC(O)CNC(C)c2ccccc2)ccc1C(C)C (configuration not stated)	?	18µM	-91	23µM	23µM	23µM
CCS(=O)(=O)c1ncc(Cl)c(C(=O)Nc2c(C(=O)c3ccc(C)cc3)oc3ccccc23)n1	/	/	/	1.6µM	/	1.6µM
CCOC(=O)C1=C(N)n2c(s/c(=C\c3ccco3)c2=O)=C(C(=O)OCC)C1c1ccco1 (configuration not stated)	.	7.9µM	.	5µM	16µM	5.6µM
